# Assay outcomes: PubChem, several laboratories
# Many of the other results were omitted from the sample, so hits are more common in it than they were.
# FAK inh: FAK (human) kinase inhibition; actives 0.84% (n = 97,000); inhibition, %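 (tested at 7 µM)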; Q05397; biochemical FAK kinase activity assay; in the data active = inhibition above about 19%;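 also: 0% = DMSO and 100% = reference compound high control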
# Mac1 fbg inh: inhibitors of human CD11b/CD18 binding to fibrinogen | P05107+P11215 | K562 CD11b/CD18 adhesion to fibrinogen, ATPlite luminescence; Mn2+ added to activate the integrin | inhibition, % at 10 µM | actives 0.54% (n = 93,000) | AID 1497;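 active = primary inhibition of 50% or more at 10 µM, then 40% or more on retest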
# Target sequence (P05107 whole entry, looked up, other chains not shown): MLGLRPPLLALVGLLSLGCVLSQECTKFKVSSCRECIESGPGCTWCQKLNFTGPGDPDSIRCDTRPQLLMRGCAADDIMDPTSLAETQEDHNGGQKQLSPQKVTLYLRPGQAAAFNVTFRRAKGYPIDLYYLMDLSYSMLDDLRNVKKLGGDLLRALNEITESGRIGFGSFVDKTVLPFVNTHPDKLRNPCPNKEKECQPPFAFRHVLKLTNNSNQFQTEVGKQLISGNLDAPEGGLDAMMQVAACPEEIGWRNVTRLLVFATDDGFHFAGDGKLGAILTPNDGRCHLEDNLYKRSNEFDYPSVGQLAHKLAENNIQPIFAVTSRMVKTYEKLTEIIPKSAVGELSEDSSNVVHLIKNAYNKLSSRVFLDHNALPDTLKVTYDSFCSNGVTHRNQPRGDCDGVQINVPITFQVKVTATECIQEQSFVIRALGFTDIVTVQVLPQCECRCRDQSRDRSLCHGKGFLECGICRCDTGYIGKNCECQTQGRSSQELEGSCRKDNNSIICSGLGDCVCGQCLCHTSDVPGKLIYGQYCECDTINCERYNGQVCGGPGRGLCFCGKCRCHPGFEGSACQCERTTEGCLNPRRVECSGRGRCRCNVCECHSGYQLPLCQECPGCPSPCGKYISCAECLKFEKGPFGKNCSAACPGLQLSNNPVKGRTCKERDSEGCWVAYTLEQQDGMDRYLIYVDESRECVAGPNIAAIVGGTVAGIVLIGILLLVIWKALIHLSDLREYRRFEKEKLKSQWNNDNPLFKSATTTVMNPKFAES
# D1 mod: D1 dopamine receptor (human) allosteric modulation; actives 5.9% (n = 58,000); HEK293 D1, CRE-luciferase, dopamine EC30 potentiation; actives deviate in either direction; B-score at 10 µM; P21728;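 active = luminescence count or its row- and column-corrected plate score outside the 99.7% band of the plate's sample wells, on either side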
# PTK2B oligo ant: Pyk2 (human) oligomerization antagonism; Q293 cells, Pyk2 FERM NanoBiT luminescence; stronger effect = lower value; actives 0.83% (n = 99,000); z-score (the deposit names both 25 µM and 10 µM);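 active = Z-score of -3 or lower, scaled per plate to the spread of control and sample wells; inactive = z-score above -3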;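 also: negative z-score means lost luminescence so less FERM oligomerization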
# Mac1 fbg enh: increases human CD11b/CD18 adhesion to fibrinogen | P05107+P11215 | K562 CD11b/CD18 adhesion to fibrinogen, ATPlite luminescence | activation, % at 10 µM | actives 0.07% (n = 93,000) | AID 1499;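 active = 10 µM primary screen giving 50% or more activity, confirmed by 40% or more on retest at that dose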
# hDAT+cocaine: changed human dopamine transporter uptake under cocaine IC80; Q01959; LLC-PK1 hDAT cells, [14C]-dopamine uptake with cocaine IC80; actives deviate in either direction; B-score at 10 µM; actives 1.3% (n = 110,000);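 active = Z score or B-score, a plate-position-corrected score, falls beyond the plate's 99.7% confidence bounds, in either direction; inactive = both scores lie inside the 99.7% bounds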;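 also: scored against the spread of the other compound wells on the same plate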
# D1 PAM confirm: confirmation of human D1 dopamine receptor allosteric modulators. HEK293 D1 CRE-luciferase, dopamine EC30 potentiation; stronger effect = higher value. shares compounds with D1 mod. AID 642. actives 88% (n = 2,200). luminescence at 10 µM;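 active = luminescence in either of two replicates above the same-plate mean plus 3 SD of the low-dose dopamine control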
# D1 ag no DA: secondary test of D1 modulators: activity without dopamine; shares compounds with D1 mod; HEK293 D1 CRE-luciferase, luminescence, no dopamine; stronger effect = higher value; luminescence at 10 µM; actives 0.8% (n = 1,900); AID 646; in the data active = luminescence above about 3900
# Isoprot counter: alters isoproterenol CRE-luciferase response in HEK293 cells | shares compounds with D1 mod | HEK293 D1 CRE-luciferase, isoproterenol EC30 counter-screen | calls only at 10 µM | actives 63% (n = 2,200);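 active = luminescence in either replicate above plate mean of wells with a partly effective reference agonist dose plus 3 SD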;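 also: isoproterenol raises cAMP through native beta-adrenoceptor Gs so signal bypasses D1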
# Starred values were filed as active, the others as inactive; i = inactive; . = no result given; + = active, no number.
SMILES,FAK inh,Mac1 fbg inh,D1 mod,PTK2B oligo ant,Mac1 fbg enh,hDAT+cocaine,D1 PAM confirm,D1 ag no DA,Isoprot counter
CCN(CC)C(=O)c1c2c(nc3ccccc13)-c1ccccc1CC2,3,4,.,-1.9,-3,-0.13,.,.,.
c1ccc2nc3c(nc2c1)c1ccccc1n3CCN1CCOCC1,1,-34,9.5*,1,5,-0.04,18764*,1572,+
CCc1nn(CCCC(=O)N2CCc3ccccc3C2)c(=O)c2cc3occc3n12,.,19,2.9*,0.85,-4,0.79,10688*,1800,i
Cc1ccc2nc(Nc3ncc4c(n3)CCCC4=O)nc(C)c2c1,.,10,-0.37,.,1,.,.,.,.
CC1(C)CC(=O)CC(C)(C)N1OC(=O)c1ccncc1,2,-12,-0.18,0.16,-1,-0.85,.,.,.
O=C1c2cccc3c(Nc4ccccc4Cl)c([N+](=O)[O-])cc(c23)C(=O)N1CCO,2,3,.,-1.5,-7,-0.61,.,.,.
CCSC1=C(C#N)C(c2cccc(OC)c2)CC(=O)N1 (configuration not stated),5,-2,-0.52,0.49,0,-0.41,.,.,.
CCn1c(N2CCN(CC(=O)c3c(C)n(C)c4ccccc34)CC2)nc2c1c(=O)[nH]c(=O)n2C,0,-6,3.5*,1.1,-7,0.44,8636*,1416,+
CCOC(=O)c1c(N)nn(C(C)=O)c1-c1ccccc1,0,0,20*,2.2,-1,-0.34,19148*,1584,+
O=C1CC(c2ccsc2)c2cc3c(cc2N1)OCCO3 (configuration not stated),.,2,5.8*,.,4,-1,14472*,1508,i
CCc1nnc(NC(=O)CN2CCN(c3ccc(Cl)cc3)CC2)s1,2,.,.,.,.,.,.,.,.
CC(C)Sc1nc2c(c(=O)[nH]c(=O)n2C)n1CCc1ccccc1,.,-6,26*,0.84,-1,-0.75,24288*,1728,+
COc1cc(C2CC(=O)NC3=C2C(=O)CC(C)(C)C3)ccc1O (configuration not stated),3,.,0.093,-0.03,.,0.066,.,.,.
CC(=O)Nc1ccc(Oc2ncccn2)c(Cl)c1,1,-5,.,0.13,-2,-0.48,.,.,.
Cn1cc(S(=O)(=O)Cc2ccc(F)cc2)c2ccccc21,.,.,-0.37,.,.,.,.,.,.
COCCCNC(=O)CCn1c(=O)c2ccccc2n(CC(=O)Nc2c(C)cccc2C)c1=O,-2,-5,.,0.37,-1,-0.71,.,.,.
Cc1ccc(NC(=O)c2ccc(NCc3ccco3)c([N+](=O)[O-])c2)cc1Cl,.,-6,.,.,-3,.,.,.,.
COCCCNc1oc(-c2ccccc2F)nc1C#N,2,-4,5.8*,.,-2,-0.28,11980*,1596,+
O=C(CSc1nnc(COc2ccc(F)cc2)o1)N1c2ccccc2CCc2ccccc21,.,25,4*,-0.37,2,-0.41,13460*,1676,i
CCOc1ccc(Cn2c(C)nc([N+](=O)[O-])c2SCC(O)CCl)cc1[N+](=O)[O-] (configuration not stated),0,-2,.,0.19,-2,0.48,.,.,.
Cc1cc(C)c(C)c(OCCCn2ccnc2)c1,-1,-22,.,-0.31,2,-0.2,.,.,.
CCCCSCc1ccc(C(=O)O)o1,1,.,.,0.44,.,-0.26,.,.,.
Cc1ccc(Cn2c(CN(C)Cc3ccccc3)nc3c2c(=O)n(C)c(=O)n3C)cc1,5,1,4.9*,0.17,3,1,8728*,1740,+
CCOC(=O)n1c(=O)oc2cc(S(=O)(=O)N3CCCCC3)ccc21,0,.,-0.039,-1.7,.,1,.,.,.
CC1CCc2nc(NCCO)nc(C(F)(F)F)c2C1 (configuration not stated),-2,9,7.5*,-0.26,-2,-0.35,13160*,1232,+
SMILES,FAK inh,Mac1 fbg inh,D1 mod,PTK2B oligo ant,Mac1 fbg enh,hDAT+cocaine,D1 PAM confirm,D1 ag no DA,Isoprot counter
CCC(=O)Nc1nc(=S)ss1,-1,-22,.,0.66,-3,-0.55,.,.,.
CCC(C)NC(=O)c1cnn2c(C)c3c(nc12)CCCC3 (configuration not stated),-2,.,7*,0.49,.,-0.13,11440*,1904,+
Cc1ccc(Cn2c(N3CCCCCC3)nc3c2c(=O)[nH]c(=O)n3C)cc1,-6,-4,3.1*,-0.4,-1,1.7,9560*,1668,+
Cc1ccc(OCc2nnnn2-c2ccccc2)cc1,.,2,.,.,4,.,.,.,.
CC1(C)CC(=O)C2=C(C1)OC(N)=C(C#N)C2c1cccc(OC(=O)c2ccco2)c1 (configuration not stated),-3,23,6.3*,-1.3,1,-0.0094,5824*,1580,i
Cc1ccc(-c2nnc3n2N=C(c2ccccc2Br)CS3)cc1,0,-18,16*,-1.6,2,1.4,15256*,1688,+
CCOc1ccc(C2=Nn3c(nnc3-c3ccc(OC)cc3)SC2)cc1,4,-6,7.8*,-2.7,-6,0.52,11104*,1552,+
CN(C)c1ccc(C(CC(=O)O)NC(=O)c2ccc(Cl)cc2)cc1 (configuration not stated),-5,23,18*,0.98,3,0.13,5248,.,i
Cc1ccc(C(O)c2nc3ccccc3n2C(C)C)cc1 (configuration not stated),2,-13,.,-0.37,-3,.,.,.,.
CCCCn1c(-c2cccs2)nc2nc3ccccc3nc21,2,9,.,-2.1,-1,0.64,.,.,.
Cc1cc(=O)oc(C)c1C(=O)Nc1c(C)n(C)n(-c2ccccc2)c1=O,1,.,.,-0.45,.,-0.85,.,.,.
O=C(Nc1nc2n(n1)C(c1ccccc1)C=C(c1ccccc1)N2)c1ccco1 (configuration not stated),0,-2,2.9*,-0.59,1,-0.42,11140*,1520,+
c1coc(CNc2nc(-c3ccncc3)cs2)c1,7,.,3.6*,3.1,.,0.59,8460*,1716,+
Cn1c(=O)[nH]c(=O)c2c1nc(SCC(=O)O)n2CCc1ccccc1,-5,4,0.97,0.34,0,0.5,.,.,.
CCC(=O)Nc1ccc(NC(=O)c2ccccn2)cn1,.,3,-2.9,-0.52,6,0.71,.,.,.
